Reference: PubChem BioAssay (EPA / NIEHS)
Inconclusive results are not listed. The source made the active and inactive calls. The calls were made as follows, unless noted: active = hit-call score of the fitted dose curve at least 0.9, where 1 is the maximum; inactive = score below 0.9.

What was measured:
TIMP1, TIMP1 (gene 7076) = experiment: LTEA_HepaRG_TIMP1: Life Technologies and Expression Analysis (LTEA) Assay for TIMP1 using HepaRG (AID 2283534); details: mRNA level, 48 h; actives raise or lower the signal
Procedure, shortened: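 Bidirectional change in TIMP1 transcript versus 0.5% DMSO, measured by TaqMan qRT-PCR with three housekeeping genes for normalization. HepaRG human liver cells dosed 48 h in duplicate, top concentration 100 uM with half-log dilutions.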

[1] = read-out: Tumor necrosis factor receptor 1 (TNFRSF1A), TNFRSF1A (gene 7132); experiment: LTEA_HepaRG_TNFRSF1A: Life Technologies and Expression Analysis (LTEA) Assay for Tumor necrosis factor receptor 1 (TNFRSF1A) using HepaRG (AID 2283535); details: mRNA level, 48 h; actives raise or lower the signal
Procedure, shortened: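 mRNA measured by qRT-PCR (TaqMan, Fluidigm arrays) against ACTB/GAPDH/POLR2A housekeepers after 48 h chemical exposure of HepaRG cells. Top concentration 100 uM, half-log 8-point series, duplicates; vehicle 0.5% DMSO, both fit directions.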

[2] = read-out: Thyroid Hormone Responsive (THRSP), THRSP (gene 7069); experiment: LTEA_HepaRG_THRSP: Life Technologies and Expression Analysis (LTEA) Assay for Thyroid Hormone Responsive (THRSP) using HepaRG (AID 2283536); details: mRNA level, 48 h; actives raise or lower the signal
Procedure, shortened: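 THRSP transcript quantified by Fluidigm qRT-PCR against three housekeeping genes after 48 h chemical exposure of HepaRG cells in serum-free induction medium; eight-point half-log series, top 100 uM, 0.5% DMSO vehicle, duplicate wells.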

[3] = read-out: Cellular tumor antigen p53 (Homo sapiens) (UniProt P04637); experiment: LTEA_HepaRG_TP53: Life Technologies and Expression Analysis (LTEA) Assay for Tumor Protein P53 (TP53) using HepaRG (AID 2283537); details: mRNA level, 48 h; actives raise or lower the signal
Procedure, shortened: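 Gain or loss of TP53 mRNA signal is scored relative to 0.5% DMSO after 48 h chemical treatment of HepaRG liver cells, tested in duplicate at eight half-log concentrations up to 100 uM.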

[4] = read-out: UDP glucuronosyltransferase (UGT1A1), UGT1A1 (gene 54658); experiment: LTEA_HepaRG_UGT1A1: Life Technologies and Expression Analysis (LTEA) Assay for UDP glucuronosyltransferase (UGT1A1) using HepaRG (AID 2283538); details: mRNA level, 48 h; actives raise or lower the signal
Procedure, shortened: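 HepaRG, 48 h chemical exposure (top 100 uM, half-log 8-pt, 0.5% DMSO vehicle), duplicate wells; qRT-PCR (TaqMan, Fluidigm array) for UGT1A1 mRNA, housekeeping-normalized; bidirectional curve fit vs DMSO baseline.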

[5] = read-out: UDP glucuronosyltransferase (UGT1A6), UGT1A6 (gene 54578); experiment: LTEA_HepaRG_UGT1A6: Life Technologies and Expression Analysis (LTEA) Assay for UDP glucuronosyltransferase (UGT1A6) using HepaRG (AID 2283539); details: mRNA level, 48 h; actives raise or lower the signal
Procedure, shortened: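 Expression was quantified by TaqMan qRT-PCR on Fluidigm arrays with ACTB/GAPDH/POLR2A normalization and bidirectional fitting against 0.5% DMSO. HepaRG cells (~100,000/well) were treated in duplicate for 48 h at eight half-log concentrations up to 100 uM in serum-free induction medium.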

[6] = read-out: X-box binding protein 1 (XBP1), XBP1 (gene 7494); experiment: LTEA_HepaRG_XBP1: Life Technologies and Expression Analysis (LTEA) Assay for X-box binding protein 1 (XBP1) using HepaRG (AID 2283540); details: mRNA level, 48 h; actives raise or lower the signal
Procedure, shortened: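 XBP1 transcript by qRT-PCR (housekeeping-normalized: ACTB, GAPDH, POLR2A) after 48 h chemical treatment of HepaRG cells, 8-point half-log series topping at 100 uM, vehicle 0.5% DMSO. Gain and loss of signal fitted relative to DMSO.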

[7] = LTEA_HepaRG_LDH_cytotoxicity: Cytotoxicity Assessment in the Life Technologies and Expression Analysis (LTEA) Assay (AID 2283563; active = hit-call score of the fitted dose curve at least 0.9, where 1 is the maximum;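 as to AC50: LDH activity released into spent culture medium as a marker of cell death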)
Procedure, shortened: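 LDH release into culture medium read after 48 h chemical treatment of HepaRG cells. Duplicate wells, eight-point half-log series topping at 100 uM, 0.5% DMSO vehicle and baseline.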

[8] = ATG_XTT_Cytotoxicity: Cytotoxicity Assessment in the Attagene TRANS-FACTORIAL HepG2 Assay (AID 2283584; active = hit-call score of the fitted dose curve at least 0.9, where 1 is the maximum)
Procedure, shortened: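 Viability endpoint from XTT after 24 h chemical exposure of reporter-transfected human HepG2 liver cells; signal loss fitted relative to DMSO negative control.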

[9] = TOX21_p53_BLA_p2_viability: Viability Assessment in the Tox21 HCT-116 p53 Agonism Beta-lactamase Assay, Phase 2 (AID 2283591; active = hit-call score of the fitted dose curve at least 0.9, where 1 is the maximum;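 also: compound exposure lasted 16 h at 37 °C; actives lower the ATP signal meaning cytotoxicity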)
Procedure, shortened: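 Cytotoxicity readout: CellTiter-Glo ATP luminescence, 30 min at room temperature, after the beta-lactamase read. Cells were HCT116 exposed 16 h at 37C to compounds pin-transferred at 217-fold dilution from DMSO stocks.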

Cellular tumor antigen p53 (Homo sapiens), sequence (P04637 whole entry, looked up): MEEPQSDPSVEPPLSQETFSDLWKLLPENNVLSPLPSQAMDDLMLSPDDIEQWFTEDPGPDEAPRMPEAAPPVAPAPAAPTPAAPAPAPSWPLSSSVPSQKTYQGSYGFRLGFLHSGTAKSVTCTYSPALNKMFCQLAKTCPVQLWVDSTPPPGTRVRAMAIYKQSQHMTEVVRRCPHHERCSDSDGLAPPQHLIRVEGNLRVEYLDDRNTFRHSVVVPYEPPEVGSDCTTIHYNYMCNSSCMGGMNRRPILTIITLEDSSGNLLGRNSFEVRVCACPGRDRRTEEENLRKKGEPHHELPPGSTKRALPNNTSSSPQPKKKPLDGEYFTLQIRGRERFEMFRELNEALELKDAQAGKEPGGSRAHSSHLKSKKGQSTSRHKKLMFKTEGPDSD

SMILES	outcome (TIMP1, TIMP1 (gene 7076))	outcome [1]	outcome [2]	outcome [3]	outcome [4]	outcome [5]	outcome [6]	outcome [7]	outcome [8]	outcome [9]	AC50 [2]	AC50 [4]	AC50 [6]	AC50 [5]	AC50 [7]	AC50 [9]	AC50 [1]	AC50 [3]
C=CC(=C)CCC=C(C)C	inactive	inactive	inactive	inactive	inactive	inactive	inactive	inactive	inactive	inactive								
O=C1CCCCCN1	inactive	inactive	inactive	inactive	inactive	inactive	inactive	inactive	inactive	inactive								
C1N2CN3CN1CN(C2)C3	inactive	inactive	inactive	inactive	inactive	inactive	inactive	inactive	inactive	inactive								
COC(=O)c1c(Cl)c(Cl)c(C(=O)OC)c(Cl)c1Cl	inactive	inactive	inactive	inactive	inactive	inactive	inactive	inactive	inactive	inactive								
CCOCCO	inactive	inactive	inactive	inactive	inactive	inactive	inactive	inactive	inactive	inactive								
O=C(NS(=O)(=O)/C=C/c1ccccc1)c1ccc(F)cc1Cl	inactive	inactive		inactive		inactive		inactive	inactive	inactive	0.502 µM (active)	17.1 µM (active)	26.3 µM (active)					
Cn1c(=O)c2c(ncn2C)n(C)c1=O	inactive	inactive	inactive	inactive	inactive	inactive	inactive	inactive	inactive	inactive								
CC(=O)OC[C@H]1O[C@@](COC(C)=O)(O[C@H]2O[C@H](COC(C)=O)[C@@H](OC(C)=O)[C@H](OC(C)=O)[C@H]2OC(C)=O)[C@@H](OC(C)=O)[C@@H]1OC(C)=O	inactive	inactive	inactive	inactive	inactive	inactive	inactive	inactive	inactive	inactive								
NC(=O)NO	inactive	inactive	inactive	inactive	inactive	inactive	inactive	inactive	inactive	inactive								
Cn1c(=O)cc(Oc2ccc(F)cc2F)c2cnc(NCC(C)(C)O)nc21	inactive	inactive	inactive	inactive	inactive	inactive	inactive	inactive	inactive	inactive								
CCCCCCCCCCCCCCCO	inactive	inactive	inactive	inactive	inactive	inactive	inactive	inactive	inactive	inactive								
COc1ccc(-n2nc(C(F)F)cc2-c2ccc(S(C)=O)cc2)cc1 (centres undefined)	inactive	inactive	inactive	inactive		inactive	inactive	inactive	inactive	inactive		39.6 µM (active)						
Cc1ccc(S(=O)(=O)O)cc1C	inactive	inactive	inactive	inactive	inactive	inactive	inactive	inactive	inactive	inactive								
CC(O)CN(CCN(CC(C)O)CC(C)O)CC(C)O (centres undefined)	inactive	inactive	inactive	inactive	inactive	inactive	inactive	inactive	inactive	inactive								
CCCCC(CC)COC(=O)c1ccc(C(=O)OCC(CC)CCCC)cc1 (centres undefined)	inactive	inactive	inactive	inactive	inactive	inactive	inactive	inactive		inactive								
Cc1ccc(N)cc1O	inactive	inactive		inactive	inactive	inactive	inactive	inactive		inactive	25.2 µM (active)							
CNS(=O)(=O)c1cc(C(=O)N2CCC(CCN3C4CCC3CC(n3c(C)nc5ccccc53)C4)(c3cccc(F)c3)CC2)c(Cl)cc1F (centres undefined)	inactive	inactive	inactive	inactive			inactive					9.92 µM (active)		50 µM (active)	32.2 µM (active)	26.9 µM (active)		
CCN(C(=O)c1cc(C)cc(OC[C@H](C)Nc2ccncc2)c1)C(C)C	inactive					inactive	inactive			inactive	6.4 µM (active)	6.7 µM (active)			49.7 µM (active)		0.172 µM (active)	9.37 µM (active)
CC(C)=CCC/C(C)=C\CO	inactive	inactive	inactive	inactive	inactive	inactive	inactive	inactive	inactive	inactive								
CC(C)(O)c1coc(S(=O)(=O)NC(=O)Nc2c3c(cc4c2CCC4)CCC3)c1	inactive	inactive	inactive	inactive		inactive	inactive	inactive		inactive		21.5 µM (active)						
CCCCCCCCO	inactive	inactive	inactive	inactive	inactive	inactive	inactive	inactive		inactive								
